Efflux pump mplx = inhibitors of Candida antifungal efflux pumps expressed in yeast; S. cerevisiae Candida pump triplex, Nile Red efflux; inhibition, % at 10 µM; 0.44% of 330,000 active; AID 485275;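 active = plate passing quality check with inhibition over a set limit, or well fluorescence over plate mean plus 4 SD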;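 note: Nile Red retained in pooled yeast measured as flow cytometry median fluorescence; higher means more Nile Red kept so more efflux inhibition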
ALR inh = human ALR oxidase inhibition via reduced H2O2. P55789. purified ALR, DTT oxidation, H2O2 HRP-luminol luminescence. inhibition, % (test concentration not listed). 3.8% of 290,000 active;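 active = mean replicate inhibition above about 79%, with every replicate also reaching it, limit read from the data; inconclusive = only one of the two criteria met; inactive = mean below limit and not every replicate reaching it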
Target sequence (P55789 whole entry, looked up): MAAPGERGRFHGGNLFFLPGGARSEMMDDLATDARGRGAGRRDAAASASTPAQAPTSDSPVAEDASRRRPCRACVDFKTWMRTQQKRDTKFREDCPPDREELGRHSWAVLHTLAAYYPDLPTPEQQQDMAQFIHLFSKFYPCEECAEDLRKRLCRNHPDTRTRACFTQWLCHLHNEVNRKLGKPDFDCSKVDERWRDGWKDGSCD
SUMO Mot1 rescue = SUMOylation pathway inhibition by Mot1-301 growth rescue; S. cerevisiae Mot1-301 growth rescue, ATP luminescence, 38.5C; percent above DMSO median, 100 means doubled; growth rescue, % at 18.8 µM; 1% of 320,000 active; AID 2716;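 active = every valid replicate shows activation above 250% relative to neutral control wells; inactive = the rest, any valid replicate at or below 250%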
VLA-4 inh = inhibition in a human VLA-4 binding assay; 0.2% of 330,000 active; inhibition, % (about 7 µM as worked out from the volumes in the protocol); P13612; VLA-4 expressing cells, ligand binding flow cytometry; in the data active = inhibition above about 50%
Bfl-1 A1 inh = inhibitors of the anti-apoptotic protein A1, read as caspase activation | MEF A1-2A-BIM cells, Caspase-Glo 3/7 luminescence, 3 h; percent of clofoctol response, vehicle zero | caspase activation, % (no concentration beside the values) | 0.066% of 330,000 active | AID 2462;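 active = over half of replicate activation scores above 10%, or exactly half above 10 with the replicate mean above 10; inconclusive = replicate mean below 10 yet half the replicates above 10; inactive = over half of replicates below 10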
AHR act = activators of human aryl hydrocarbon receptor; 2.5% of 320,000 active; AHR-responsive luciferase reporter cells, luminescence; P35869; activation, % at 5 µM; AID 2796; in the data active = activation above about 47%
Large screens that a line does not name were inactive. Only some compounds are listed: those with a hit (about 7.2% of all), similar ones and a draw of the others.

CCOc1cc(/C=N/NC(=O)C(N)=O)cc(Br)c1O	ALR inh 91
CC(=O)Oc1ccc(Nc2ccccc2)cc1	ALR inh 99.2 (no result: SUMO Mot1 rescue)
COc1ccc(NC(=O)COC(=O)c2ccc3ccccc3n2)cc1	none
Cc1ccc(O)c(C2=NCCNC(C(F)(F)C(F)F)=C2)c1	ALR inh 99 (no result: Bfl-1 A1 inh)
Nc1ccc2oc(-c3cccc4ccccc34)nc2c1	ALR inh inconclusive, AHR act 53.2
Cn1cc(S(=O)(=O)N2CCCC2)cc1C(=O)Nc1cccc(C(F)(F)F)c1	SUMO Mot1 rescue 332.8
COc1ccccc1/C=N\N=C(\N)c1ccccn1	AHR act 71.3
CCOCCn1c(N2CCN(c3ccc(OC)cc3)CC2)nc2c1c(=O)n(C)c(=O)n2C	ALR inh 90.7
OC(CNc1ccccc1)COc1ccc(OCC(O)CNc2ccccc2)cc1 (stereo not given)	none
CCOc1ccc(CCNC(=O)C2CCN(c3nnc(-n4cccc4)s3)CC2)cc1	none
Cc1nnc(SCC(=O)N(C)c2ccccc2)n1Cc1ccccc1	none
CC(=O)N1c2ccccc2C2(O)N=C(C)SC12 (stereo not given)	AHR act 51
Cc1cc2oc(C(=O)NCCc3ccc(S(N)(=O)=O)cc3)c(C)c2cc1C	none
CCOC(=O)c1c(N)sc2c(OC)c(Br)ccc12	ALR inh 99
O=C(/C=C/c1ccc2c(c1)OCO2)N1CCOCC1	AHR act 55
COc1cc([N+](=O)[O-])ccc1N/C=C/C(=O)c1cccs1	AHR act 51
Cc1cc2ccccn2c1C(=O)Nc1ccc(Cl)cc1	none
COc1ccc(C2Nc3cc(OC)ccc3-n3cccc32)cc1 (stereo not given)	AHR act 60
O=C(O)c1cccc(-c2ccc(/C=N/Nc3ccc([N+](=O)[O-])cc3)o2)c1	SUMO Mot1 rescue 310.7
C/C(=N\N1C(C)CCCC1C)c1ccccc1O (stereo not given)	none
O=C(O)c1ccc(C2(c3ccc(C(=O)O)cc3)OC(=O)c3ccccc32)cc1	none
CCOC(=O)c1c(N)sc(C(O)(C(F)(F)F)C(F)(F)F)c1-c1ccccc1	none (no result: ALR inh)
COc1cccc(S(=O)(=O)Nc2cccc(C(=O)N3CCCC3)c2)c1	none (no result: AHR act)
CCOc1ccccc1NS(=O)(=O)c1cc2c3c(c1)CC(=O)N3CCC2	none
COc1ccccc1N(CC(=O)NC1CCCCC1)C(=O)CCC(=O)Nc1nccs1	none
Cc1ccc2nc(Cl)c(/C=N/NC(=O)c3ccccc3O)cc2c1	ALR inh 97
O=C(/C=C/c1ccco1)OCc1nnc(-c2ccc(Cl)cc2)o1	none
CN1CCN(c2ncnc3sc(-c4ccccc4)cc23)CC1	AHR act 54.6
CCOC(=O)C1CCCN(C(=O)c2cc3c(OC)c(OC)c(OC)cc3[nH]2)C1 (stereo not given)	none
O=C(COC(=O)c1cccnc1Nc1ccccc1F)NCCN1C(=O)CSC1=O	none
COc1ccc(/C=N/NC(=O)c2cc[n+]([O-])cc2)cc1O	ALR inh 99.3
COc1ccc(C(=O)CCN2CCCCCC2)cc1	none
COc1ccc(CNC(=O)CCCCCNC(=O)N2CCn3c2nc2ccccc23)cc1	none
COc1cc(-c2ccccc2)nc(N)n1	none
O=C(OCc1c(F)cccc1Cl)c1cccc(S(=O)(=O)N2CCOCC2)c1	none (no result: ALR inh)
COc1ccccc1NC(=O)Cc1nn(C)c(=O)c2ccccc12	AHR act 64 (no result: SUMO Mot1 rescue)
CC(=O)Nc1ccc(S(=O)(=O)Nc2nc3ccccc3nc2Nc2cccc(O)c2)cc1	ALR inh 82
O=C(CCn1c(=O)oc2cc(Cl)ccc21)Nc1ccc(O)cc1	ALR inh 98
CSc1nncc(/C(C)=N\Nc2ccccc2)n1	SUMO Mot1 rescue 297
c1ccc(NCc2cccnc2)cc1	SUMO Mot1 rescue 292.5 (no result: ALR inh)
CCCC(=O)c1c[nH]c(C(=O)NCCc2ccccn2)c1	none (no result: ALR inh)
S=C(NCCN1CCOCC1)Nc1ccc(Cl)cc1Cl	ALR inh 94.7
COc1cc(/C=N\NC(=O)c2c(C)nc3cc(C)ccn23)ccc1O	ALR inh 97
CN(C)S(=O)(=O)c1cccc(NC(=O)CSc2ncnc3ccccc23)c1	ALR inh 99
COc1cnn(-c2ccc(C)cc2)c(=O)c1SCc1ccccc1	none
Cc1ccc(C(=O)C(C)N2C(=O)NC(C)(c3ccccc3)C2=O)cc1 (stereo not given)	none (no result: SUMO Mot1 rescue)
Nc1ccc(CCc2nc3ccccc3o2)cc1	ALR inh 91.5
COc1ccc2c(c1)c1ncn(CCc3ccccc3)c(=O)c1n2C	ALR inh 90.8
COCC(C)n1c(SCC(=O)NNC(=O)c2ccc(F)cc2)nc2ccccc2c1=O (stereo not given)	SUMO Mot1 rescue 346.4 (no result: ALR inh)
O=C(CCN1CCN(c2ccc(Cl)cc2)CC1)Nc1ccccc1F	ALR inh 87.6
COc1cc2c(cc1OC)C(c1ccc(-c3cc(Cl)ccc3Cl)o1)=NCC2	none
C=CC[C@]12CCc3ccccc3C1N(c1ccc(C(=O)OCC)cc1)C2=O (stereo not given in full)	none
CC1CCN(c2nc(/C=C/c3ccccc3)nc3ccccc23)CC1	AHR act 72 (no result: ALR inh)
Cc1cc(NC(=O)c2sccc2C)n(-c2cccc(Cl)c2)n1	none (no result: ALR inh)
FC(F)(F)c1cccnc1-n1cncn1	none (no result: ALR inh)
O=C(CN1CCN(Cc2cccc(F)c2)CC1)NCc1ccccc1	none
COc1ccc(-c2csc(NC(=O)CSC(C)C(=O)Nc3cc(C)on3)n2)cc1OC (stereo not given)	none
COc1cc(-c2nnc3sc(C4CCCCC4)nn23)cc(OC)c1OC	none (no result: SUMO Mot1 rescue)
CCc1nn(CC(=O)N2CCN(c3ccc(F)cc3)CC2)c(=O)c2cc3occc3n12	none
Cc1ccc(S(=O)(=O)Oc2ccc(/C=C3\C(=N)N4N=C(S(C)(=O)=O)SC4=NC3=O)cc2)cc1	ALR inh 92
COCCN(CCOC)c1nc(-c2ccccc2)nc2ccccc12	none (no result: AHR act)
CC(C)=CCc1c(O)cc2c(=O)c3ccc(O)cc3oc2c1O	AHR act 62.5
CC(C)c1cc(C(=O)N2CCCC(Nc3ccc(F)c(F)c3)C2)nc(N)n1 (stereo not given)	none
Nc1ccc2nc[nH]c2c1	ALR inh 99.0
